Source: PubChem BioAssay AID1259343 (VanderVen Lab, College of Veterinary Medicine, Cornell …, 2017)
In all, about 6,200 compounds went through this assay and about 2,900 (47%) were called active. Cut-off read from the data, not from the text of the source: active = inhibition above about 50%; inactive = the rest. The set was probably picked from earlier hits. Some of the results follow.

Assay: Mycobacterium tuberculosis growth inhibition, primary screen (AID 1259343)
Settings: inhibition: at 10 µM, active compounds read high; outcome: 10 uM

Structure (SMILES)	inhibition
Cc1cc(Nc2cccc(=O)[nH]2)n(-c2ccc(Cl)c(Cl)c2)n1	49.9% (inactive)
Cc1ccc(Cl)c(OCCCOc2cccc3cccnc23)c1	71.6% (active)
Oc1ccccc1CN1CCCn2cccc2C1c1cccc(C(F)(F)F)c1 (configuration not stated)	22.1% (inactive)
Cn1c(COc2cccc3ccccc23)nc2ccccc21	-3.53% (inactive)
O=P(NCc1ccccc1)(Oc1ccccc1)Oc1ccccc1	81.5% (active)
O=C(Oc1ccc2oc(=O)sc2c1)C1CCCCC1	75.1% (active)
O=S(N1CCc2ccccc2C1)C12CC3CC(CC(C3)C1)C2 (configuration not stated)	80.3% (active)
O=C(O)c1cc2cc(Cl)ccc2[nH]1	56.1% (active)
CN(CC1Cc2ccccc2O1)C(=O)c1cc(COc2ccc3ncccc3c2)on1 (configuration not stated)	35.5% (inactive)
CCN(CC)c1ccc(-c2n[nH]c(=S)o2)cc1	-4.83% (inactive)
Cc1cccc(CSc2ncnc3c2nnn3Cc2ccc(F)cc2)c1	15.2% (inactive)
CC(C(=O)Nc1ccccc1Cl)N1CCCC1c1ccsc1 (configuration not stated)	3.58% (inactive)
OCc1ccccc1-c1ccc(-c2nc(CCc3ccccc3)no2)cn1	75.2% (active)
CCN(CC)C(=O)N1CCN(c2ccc(Nc3ccnc4cc5ccccc5cc34)cc2)CC1	-24.5% (inactive)
Cc1ccc(-c2nc(COc3ccc(C)cn3)co2)cc1	58.5% (active)
Cc1cc(=O)[nH]c(-n2nc(C)cc2NC(=O)C(c2ccccc2)c2ccccc2)n1	101% (active)
Nc1ccc(-c2ccc(-c3nc(CCCc4ccccc4)no3)cn2)cn1	59.3% (active)
CC(=O)NCc1ccc(C(=O)Nc2ccc(Br)c(C)c2)cc1	93.7% (active)
CCCc1cc(=O)oc2cc(OC(C)C)c(Cl)cc12	23.5% (inactive)
CC(NC(=O)c1ccc(Cl)c([N+](=O)[O-])c1)c1ccccc1 (configuration not stated)	100% (active)
N#Cc1nc(NC(=O)C2CC2c2ccc(Br)cc2)[nH]c1C#N (configuration not stated)	81.5% (active)
Cc1noc(-c2ccc(N3CC[C@@H](c4ccc5c(c4)OCO5)[C@H](O)C3)nc2)n1	12.9% (inactive)
CC(C)c1nnc(NC(=O)c2cccc(I)c2)s1	90.6% (active)
CN(C(=O)Nc1nc2ccc(F)cc2s1)C1CCCc2ccccc21 (configuration not stated)	74.2% (active)
CC1CCc2onc(C(=O)Nc3nc4ccccc4n3C)c2C1 (configuration not stated)	7% (inactive)
C=CC[n+]1c(-c2ccccc2)csc1Nc1ccccc1OC	88.1% (active)
COc1ccc2c(c1)OC1(O)COc3cc(OC)c(OC)cc3C1=C2 (configuration not stated)	61.7% (active)
